USP17 inh = blocks human USP17 ubiquitin-rhodamine cleavage; A8MUK1; purified USP17, Ub-rhodamine cleavage fluorescence, 3 h; inhibition, % at 50 µM; actives 6.5% (n = 47,000)
USP30 block = blocks human USP30 ubiquitin-rhodamine cleavage; Q70CQ3; actives 5.3% (n = 47,000); inhibition, % at 25 µM; purified USP30, Ub-rhodamine cleavage fluorescence
Target sequence (Q70CQ3 whole entry, looked up): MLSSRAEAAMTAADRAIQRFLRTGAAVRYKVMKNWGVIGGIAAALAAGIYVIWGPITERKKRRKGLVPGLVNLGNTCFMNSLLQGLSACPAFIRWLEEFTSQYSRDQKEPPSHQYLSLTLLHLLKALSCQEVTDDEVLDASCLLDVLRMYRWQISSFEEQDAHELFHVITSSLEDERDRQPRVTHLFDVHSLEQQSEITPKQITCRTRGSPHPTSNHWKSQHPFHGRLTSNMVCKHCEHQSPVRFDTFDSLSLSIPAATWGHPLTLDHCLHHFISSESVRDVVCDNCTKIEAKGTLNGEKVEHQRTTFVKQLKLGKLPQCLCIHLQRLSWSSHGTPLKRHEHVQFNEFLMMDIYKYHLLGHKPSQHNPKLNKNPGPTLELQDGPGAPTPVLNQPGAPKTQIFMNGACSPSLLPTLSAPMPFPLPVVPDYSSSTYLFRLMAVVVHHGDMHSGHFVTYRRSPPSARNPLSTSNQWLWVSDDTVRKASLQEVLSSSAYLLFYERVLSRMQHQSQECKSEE
OTUD3 block = inhibitors of human OTUD3 deubiquitinase; purified OTUD3, Ub-rhodamine fluorescence, 2 h; actives 0.7% (n = 47,000); inhibition, % at 25 µM; Q5T2D3
USP28 inh = blocks human USP28 ubiquitin-rhodamine cleavage; purified USP28, Ub-rhodamine cleavage fluorescence, 30 min; Q96RU2; actives 3% (n = 47,000); inhibition, % at 25 µM
Each line names hits and unclear results; the compound was inactive in the other large screens. The list is not random: actives were taken first. Their share in the collection is about 11%. No stated cut-off is given here; in the data, active means inhibition above about 30%; inactive means the rest.

COC(=O)C(C)Sc1ncnc2c1nnn2-c1ccc(OC)cc1 (configuration not stated)	USP17 inh 37 (no result: USP30 block, USP28 inh)
CN(Cc1ccccc1)C(=O)c1ccc(CNS(=O)(=O)c2ccc(F)cc2)cc1	none
Cc1cccc(CN2CCN(CC(=O)NCc3ccc4c(c3)OCO4)C2=O)c1	none
COc1ccc(C2/C(=C(\O)c3ccccc3)C(=O)C(=O)N2c2nc3ccc(F)cc3s2)cc1 (configuration not stated)	USP30 block 55 (no result: USP17 inh)
O=C(Nc1ccc(F)cc1)C1CCCN(c2cnc3nccnc3c2)C1 (configuration not stated)	none
O=C(/C=C/c1cccc([N+](=O)[O-])c1)Nc1nc2n(n1)C(c1ccccc1)CC(=O)N2 (configuration not stated)	USP30 block 37.6
CCOC(=O)c1cc2c(ccn2C)n1CC(=O)N(Cc1ccc(Cl)cc1)c1ccccc1	USP17 inh 43
CC1CCCCN1c1nc(F)c2c(c1F)S(=O)(=O)CCN2Cc1ccccc1 (configuration not stated)	USP17 inh 57
COc1cccc(NC(=O)c2ccc(-c3csc(C)n3)cc2)c1	USP28 inh 60
CC[C@@H](C)C[C@H](C)/C=C(\C)[C@H]1O[C@@H](c2c(O)c(C3[C@@H](O)[C@@H](O)[C@@H](O)[C@H]3O)cn(C)c2=O)CC=C1C (some centres not stated)	none
O=c1c2cnc(N3CCOCC3)nc2ccn1Cc1cccnc1	none
O=C(CC(c1cccc(F)c1)n1cccc1)Nc1ccc(F)c(Cl)c1 (configuration not stated)	USP17 inh 46, USP30 block 36
COc1ccccc1NC(=O)N1CCC2(CC1)Nc1ccccc1-n1cccc12	none
O=C1COc2ccc(C(=O)COC(=O)c3ccc4ccccc4n3)cc2N1	USP17 inh 44.2
COc1ccc(S(=O)(=O)N2CCC(c3c(C)[nH]c4ccccc34)CC2)cc1OC	none
Cc1nc(N2CCCC2)ncc1C(=O)Nc1ccc(Cl)cc1	USP17 inh 45
COc1ccc(C(=O)CSc2nnc(COc3c(C)cccc3C)n2C)cc1OC	none
O=C(Cc1ccc(F)cc1)N1CCC[C@H]1Cn1nnc(-c2cccnc2)n1	none
Cc1cccc(CNC(=O)C2CCN(c3cnc(N4CCOCC4)nc3)CC2)c1	none
CC(OC(=O)c1ccccc1Sc1ccccc1C#N)C(=O)Nc1cccc([N+](=O)[O-])c1 (configuration not stated)	USP30 block 36
Cc1ccc2[nH]c(=O)c(CN(CC3COCCO3)C(=O)Nc3ccc(Cl)cc3)cc2c1 (configuration not stated)	none
Cc1ccc(-c2nc(Cn3cnc4sc(C)c(C)c4c3=O)cs2)cc1	none (no result: USP17 inh)
Cc1cccc(C)c1NC(=O)C1(NC(=O)c2ccc(Br)cc2)CCCCC1	USP17 inh 35.5
COc1ccc(CCNc2nc(-c3ccccc3)cc(-c3ccccc3)c2C#N)cc1OC	USP17 inh 37
O=c1cc(Cc2ccccc2)nc2c(-c3ccccc3)c(COc3ccccc3)[nH]n12	USP30 block 40.2, USP28 inh 40.7
O=C(CN1C(=O)CSc2cccn2-c2ccccc21)NCc1ccc(Cl)cc1	USP17 inh 40
COCCCNC(=O)Cn1c(=O)n(C2CCCC2)c(=O)c2ccccc21	none
COC(=O)CCC(c1ncc(C(F)(F)F)cc1Cl)S(=O)(=O)c1ccccc1 (configuration not stated)	USP17 inh 44, USP30 block 58
Cn1c2ccccc2c(=O)c2c(=O)n(Cc3ccccc3)c(-c3ccco3)nc21	USP17 inh 59, USP28 inh 44
Cc1ccc(NS(=O)(=O)c2cc(NC(=O)CCOc3ccccc3C)ccc2C)c(C)c1	none
Cc1ccc2c(=O)c3c([nH]c2c1C)CCN(CC(=O)NCc1ccccc1)C3	USP17 inh 72, USP30 block 40
CC(C)N1CCN(c2nnc(-c3nc(C4CC4)no3)c3ccccc23)CC1	none
CNc1cncc(C2CCN(C(=O)c3ccn(C)n3)CC2)n1	none
O=C(Cn1c(=O)n(Cc2ccccc2)c(=O)c2ncccc21)N1CCCc2ccccc21	none
CN1CCCC(OC(=O)c2cc(Cl)cc(Cl)c2)C1 (configuration not stated)	USP30 block 32.9 (no result: USP17 inh)
Nc1nonc1C(=O)NCCNCc1cccc(OCc2ccc(Cl)cc2)c1	USP28 inh 56
CC(C)CCN1Cc2c(C(=O)NCc3ccccc3)ncn2-c2ccccc2S1(=O)=O	USP30 block 41.9
CCn1ccc2c(cc(C(=O)Nc3cccc(OC)c3)n2C)c1=O	USP28 inh 83
O=C(CN1C(=O)c2ccccc2Sc2ccc(C(=O)N3CCCC3)cc21)NCc1ccco1	none
Cc1cccc(-n2c(Cc3cc(=O)[nH]c(=O)[nH]3)nnc2SCC(=O)Nc2ccc(F)cc2F)c1	none
CCOC(=O)c1cc2c(ccn2C)n1Cc1ccc(C#N)cc1	none
O=C(CCc1nnc2ccc(N3CCCC3)nn12)N1CCN(Cc2ccccc2)CC1	none
COC(=O)CN1C(=O)CC(C)(C)S(=O)(=O)c2ccccc21	none
Cn1c(=O)n(Cc2cccc(Cl)c2)c(=O)c2cnc(-c3ccncc3)nc21	none
Cc1ccc(-c2nc(NC(=O)COc3ccc(Cl)cc3)no2)cc1	USP17 inh 93, USP28 inh 89
COc1cccc(CN2CCC3(CC2)OC(C(=O)NCc2ccccc2)Cn2ccnc23)c1 (configuration not stated)	none
C=C(CC[C@@H](C)[C@H]1CC[C@@H]2[C@]1(C)C[C@@H](O)[C@@]13C[C@@]14C(=O)C[C@H](O)[C@@](C)(C(=O)O)[C@@H]4C(=O)C[C@]23O)C(C)C	USP17 inh 35, USP28 inh 32
COc1cc2ncc(S(=O)(=O)c3ccc(C)cc3)c(Nc3ccc(F)cc3)c2cc1OC	USP28 inh 46.7
O=C(NCc1ccc2c(c1)OCO2)c1cc(-c2cc(Cl)ccc2O)n[nH]1	USP30 block 77
O=S(=O)(Cc1nc(-c2ccc3c(c2)OCO3)no1)c1ccc(F)cc1	none
Cn1c(CNS(=O)(=O)c2ccc(Cl)cc2)nnc1SCc1cccc(C(F)(F)F)c1	none
COCCCNC(=O)c1ccc(/C(C#N)=C/c2ccc(Cl)cc2)n1C	none
O=S(=O)(c1ccccc1)N1CCN(c2cc(-c3ccncc3)[nH]n2)CC1	none
O=C(Nc1ccccc1Cl)N(Cc1cc2cc3c(cc2[nH]c1=O)OCCO3)C1CCCCC1	USP17 inh 51.8
COc1cccc(-c2cn3ccn(-c4ccccc4)c(=O)c3n2)c1	none
O=C(Nc1cc(Cl)ccc1-n1cncn1)c1ccccc1C(F)(F)F	none
Cc1ccc(C(O)=C2C(=O)C(=O)N(CCCn3ccnc3)C2c2cccs2)cc1 (configuration not stated)	none
O=[N+]([O-])c1cccc(-c2csc(-c3ccc4c(c3)OCO4)n2)c1	none
CN(Cc1ccccc1)S(=O)(=O)c1ccc(N2CCCCS2(=O)=O)cc1	USP17 inh 37 (no result: USP30 block, USP28 inh)
COc1ccc(C(=O)Nc2cnc(N3CCCCCC3)nc2)cc1	USP28 inh 44
Cc1cc(C)c(NC(=O)C2Cc3ccccc3CN2C(=O)c2ccco2)c(C)c1 (configuration not stated)	none
Cc1cc(NC(=O)c2ccccc2F)ccc1-c1cc2ccccc2oc1=O	none

Bioassay records: PubChem BioAssay, Buhrlage Lab, Dana-Farber Cancer Institute and Novartis Institutes for BioMedical Research (Cambridge, Mass)
